Screening data (PubChem)
Hits are enriched below; roughly 2.2% of the tested compounds scored in any of these assays.
NTR1 agonist – activates human neurotensin receptor 1. P30989. NTR1-U2OS beta-arrestin-GFP spot imaging, agonist mode. activation, % at 20 µM. 330,000 tested, 0.17% active. AID 493036;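 active = activation at or above 40% of the spot to cytoplasm intensity ratio, with at least 20 cells analyzed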;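 also: 0% = DMSO without peptide and 100% = 100 nM NTR1 peptide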
ANO1 block – mouse TMEM16A channel inhibition, primary screen | AID 588511 | HEK293 TMEM16A/YFP iodide influx fluorescence, ionomycin | Q8BHY3 | 310,000 tested, 1.2% active | normalized B-score (activity score, 25-100; higher = stronger inhibition) at 10 µM;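 active = ratio plate-corrected score three or more library SD toward inhibition, starting fluorescence score within five deviations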;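 also: score derived from kinetic fluorescence span divided by baseline fluorescence per well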
M1 PAM parental – M1 PAM counterscreen hit in parental CHO-K1 cells; activation, % at 3 µM; ATP EC20, Fluo-8 calcium fluorescence; 0% at ATP EC20, 100% at ATP max; 360,000 tested, 0.02% active;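 active = activation above the run cutoff, the mean activation of all test compounds plus 3 SD, cut at about 40% in these data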;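 also: peak over basal fluorescence ratio in a 140 s read after ATP addition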
M1 ag parental – counter-screen for M1 agonists: effect in parental CHO-K1 cells | AID 602248 | Fluo-8 calcium fluorescence; scaled to maximal ATP response, vehicle zero | activation, % at 3 µM | 360,000 tested, 0.48% active; in the data active = activation above about 15%;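 also: untransfected CHO-K1 host cells lacking M1 receptor as counterscreen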
CHO-K1 Ca antag – M1 antagonist counterscreen hit in parental CHO-K1 cells; inhibition, % at 3 µM; 360,000 tested, 0.6% active; AID 602250; ATP-induced calcium, Fluo-8 fluorescence;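 active = inhibition above a per-plate cutoff, the plate's mean sample inhibition plus 3 SD, cut at about 24% in these data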;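 also: 0% = DMSO plus EC80 ATP and 100% = DMSO alone without ATP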
ANO1 activ – activators or potentiators of mouse TMEM16A chloride channel; 340,000 tested, 0.3% active; HEK293 TMEM16A/YFP-H148Q/I152L, iodide quench fluorescence; stronger effect = lower value; AID 623877; Q8BHY3; B-score at 10 µM;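 active = fluorescence-ratio B-score plate-corrected deviation score at least 3 library SD below zero, with starting fluorescence score within 5 deviations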;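 also: channel opened by trigger with iodide after compound preincubation; score built on the fluorescence ratio of max minus min over baseline; more negative score means more quench and so TMEM16A activation or potentiation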
TMEM16A reconf – reconfirmed blocker of mouse TMEM16A calcium-activated chloride channel; AID 652189; HEK293 TMEM16A/YFP-H148Q, iodide quench fluorescence; ionomycin added to raise cell calcium; shares compounds with ANO1 block; inhibition, % at 10 µM; 2,300 tested, 39% active;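 active = mean duplicate percent inhibition, scaled so buffer wells are 0 and the reference blocker 100, over three buffer SD above buffer mean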
TMEM16A Ca cntr – calcium mobilization counter-screen hit for TMEM16A inhibitor series | TMEM16A/YFP HEK293, Fluo4 calcium mobilization | shares compounds with ANO1 block | AID 652231 | 2,300 tested, 2% active | calcium response (% of ionomycin), % at 10 µM;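 active = duplicate-averaged calcium signal over 20% of the ionomycin maximum, relative to buffer baseline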;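 also: each well's signal is peak minus trough fluorescence divided by its pre-addition baseline; 0% = buffer wells and 100% = ionomycin wells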
Parental YFP cnt – parental YFP-HEK293 iodide quench counter-screen activity | shares compounds with ANO1 block | 2,300 tested, under 10 active | AID 652233 | YFP ratio F(max-min)/F0 at 10 µM | ionomycin;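 active = yellow fluorescent protein signal ratio exceeding the buffer control mean by over 5 SD of those controls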;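 also: ratio is mean of duplicate wells from kinetic YFP trace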
ClC-1 inh – rat ClC-1 inhibition, TMEM16A specificity screen. shares compounds with ANO1 block. CHO ClC-1-YFP, iodide influx fluorescence quench; iodide control reads 0, buffer control 100. ratio percent, % at 10 µM. 2,300 tested, under 10 active. AID 652236;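 active = duplicate-mean ratio percent above the mean of iodide-only control wells, which defines zero, plus 5 of their SD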;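 also: higher percent means stronger block of ClC-1 iodide influx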
Target sequence (P35524 whole entry, looked up): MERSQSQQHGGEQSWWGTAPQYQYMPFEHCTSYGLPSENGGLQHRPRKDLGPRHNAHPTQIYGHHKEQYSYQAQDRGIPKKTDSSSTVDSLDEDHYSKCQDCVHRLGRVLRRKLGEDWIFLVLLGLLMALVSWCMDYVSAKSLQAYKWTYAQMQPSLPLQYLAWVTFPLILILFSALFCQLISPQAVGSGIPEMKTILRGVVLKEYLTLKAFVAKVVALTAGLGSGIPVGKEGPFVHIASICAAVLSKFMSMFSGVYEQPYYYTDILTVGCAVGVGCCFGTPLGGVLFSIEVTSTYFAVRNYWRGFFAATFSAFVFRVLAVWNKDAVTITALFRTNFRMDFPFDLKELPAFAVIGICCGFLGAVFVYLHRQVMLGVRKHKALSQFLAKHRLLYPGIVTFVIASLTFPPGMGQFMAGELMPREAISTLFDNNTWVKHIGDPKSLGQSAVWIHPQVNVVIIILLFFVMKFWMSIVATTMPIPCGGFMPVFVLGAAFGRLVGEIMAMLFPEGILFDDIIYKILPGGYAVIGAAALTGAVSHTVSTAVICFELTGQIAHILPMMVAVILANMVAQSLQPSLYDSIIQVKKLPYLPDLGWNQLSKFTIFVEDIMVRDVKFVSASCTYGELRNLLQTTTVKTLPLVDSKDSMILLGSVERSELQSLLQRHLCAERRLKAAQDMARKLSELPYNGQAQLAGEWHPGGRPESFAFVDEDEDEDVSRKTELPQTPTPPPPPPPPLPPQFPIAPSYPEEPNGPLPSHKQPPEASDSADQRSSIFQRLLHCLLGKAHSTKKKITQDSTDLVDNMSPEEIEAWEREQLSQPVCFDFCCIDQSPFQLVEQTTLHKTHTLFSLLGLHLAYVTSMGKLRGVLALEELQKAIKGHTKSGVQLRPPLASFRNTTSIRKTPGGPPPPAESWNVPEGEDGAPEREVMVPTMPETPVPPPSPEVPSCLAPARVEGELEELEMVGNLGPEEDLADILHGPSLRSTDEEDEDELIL
An asterisk follows results filed as active; i = inactive; . = no result shown.

SMILES	NTR1 agonist	ANO1 block	M1 PAM parental	M1 ag parental	CHO-K1 Ca antag	ANO1 activ	TMEM16A reconf	TMEM16A Ca cntr	Parental YFP cnt	ClC-1 inh
CCOc1ccc(-c2cc(N3C(=O)Nc4ccccc4N3O)n[nH]2)cc1	-1	i	0	0	-1	i	.	.	.	.
COc1ccc(S(=O)(=O)C(C#N)c2nc3ccccc3nc2N2CCCC(C)C2)cc1 (stereo not given)	-1	100*	8	3	4	i	56%*	i	-0.9	-12
COc1ccc(NC(=O)Nc2cccc3c2O[C@H](CN(C)C(=O)Nc2ccc(OC)cc2)[C@@H](C)CN([C@H](C)CO)C3=O)cc1	0	.	11	3	-8	i	.	.	.	.
CC(Cc1cccs1)NC(=S)Nc1ccc(Cl)c(Cl)c1 (stereo not given)	2	i	-4	6	7	i	.	.	.	.
CCCCN1C(=O)C(CC(=O)NC(c2ccccc2)c2ccccc2)CC(C(=O)N(C(C)C)C(C)C)=C1C (stereo not given)	.	.	7	-1	-3	.	.	.	.	.
Nc1nc(NCc2ccccc2)nc(Nc2cccc(F)c2)c1[N+](=O)[O-]	2	i	16	0	-4	i	.	.	.	.
Cn1c(Cc2ccccc2)nnc1SCC(=O)NC1CCCC1	0	100*	8	0	-16	i	i	i	-1.1	-14
COc1cccc(-c2c(C#N)c(N)nc3c2c(C)nn3-c2ccccc2)c1O	10	100*	-10	1	7	i	45%*	i	-0.9	-10
O=C(CCc1ccccc1)NCc1ccncc1	0	i	16	1	-10	i	.	.	.	.
Cc1nnc(SCC(=O)Nc2nc(-c3ccccc3)cs2)n1N	0	100*	2	0	11	i	i	i	-1	-10
CCOC(=O)c1cnc2sc3c(n2c1=O)CCCC3	4	100*	17	1	-4	i	i	i	-1.1	-8
COc1ccc(OC)c(C(=O)c2coc3ccc(O)cc23)c1	-1	25*	-1	1	2	i	i	i	-0.84	-2
COc1ccc(C(C(=O)NC2CCCC2)N(C(=O)c2ccoc2C)c2cc(C)cc(C)c2)cc1 (stereo not given)	2	i	1	-1	3	i	.	.	.	.
Cc1ccc(NS(=O)(=O)c2ccc(C(=O)N3CC(C)CC(C)C3)cc2)cc1 (stereo not given)	11	100*	-6	53*	36*	-17*	80%*	40%*	-1.1	-7
COc1ccccc1NS(=O)(=O)c1cccc(C(=O)NC2CCN(Cc3ccccc3)CC2)c1	0	100*	-5	12	3	i	56%*	i	-1	-27
CCCCCCNC(=O)O[C@H]1Cn2c(=O)ccc(=O)n2[C@@H]2CN(S(=O)(=O)c3ccc(C)cc3)C[C@]12O	.	.	-15	0	15	.	.	.	.	.
Cc1cc(C(=O)CSc2nnc(-c3ccco3)o2)c(C)n1Cc1ccco1	8	i	9	3	-2	i	i	i	-0.99	-14
Fc1ccc(NCc2cccnc2)cc1	1	100*	12	0	-11	i	i	i	-1.2	-2
CNC(=O)c1sc(N2N=C3/C(=C/c4ccccc4)CCCC3C2c2ccccc2)nc1C (stereo not given)	11	100*	15	0	-26	i	46%*	58%*	-0.92	-6
CSc1cccc(NC(=O)C2CCCN(S(C)(=O)=O)C2)c1 (stereo not given)	.	.	17	0	-10	.	.	.	.	.
CCc1noc(C)c1C(=O)N1CCN(c2ccc([N+](=O)[O-])cc2)CC1	.	.	21	4	-6	.	.	.	.	.
COc1cc(CN2CCC(n3nccc3NC(=O)CCCc3ccccc3)CC2)ccc1F	1	25*	5	2	6	i	16%*	i	-0.89	-6
O=C(c1ccc(Cl)c(Cl)c1)N1CCC(=O)N([C@H](COCc2cccc(C(F)(F)F)c2)Cc2ccccc2)CC1	.	.	11	2	-11	.	.	.	.	.
COc1ccccc1-c1ccc(SCc2ccc(C)cc2)nn1	6	25*	2	0	-8	i	i	i	-0.88	-10
Cc1nnc(SCC(=O)c2cc(C)n(-c3ccc4c(c3)OCO4)c2C)s1	1	25*	8	12	10	-6.1*	i	21%*	-1.1	-11
SMILES	NTR1 agonist	ANO1 block	M1 PAM parental	M1 ag parental	CHO-K1 Ca antag	ANO1 activ	TMEM16A reconf	TMEM16A Ca cntr	Parental YFP cnt	ClC-1 inh
CC(=O)Oc1ccccc1Cn1c(C)c(C(=O)NCc2ccc(Cl)c(Cl)c2)sc1=O	.	.	22	4	-11	.	.	.	.	.
O=C(CSC(=S)N1CCCC1)N(Cc1nnc(-c2ccccc2Cl)o1)C1CC1	2	.	8	1	-11	i	.	.	.	.
S=C(NCc1ccncc1)Nc1ccc(Cl)c(Cl)c1	4	i	4	12	7	i	.	.	.	.
COc1ccc(CN2CC(C(=O)NCCN3CCOCC3)CC2=O)cc1 (stereo not given)	0	100*	15	-1	-6	i	i	i	-0.88	-4
Cc1ccc(-n2nnnc2SCc2nnc(-c3ccccc3Br)o2)c(C)c1	2	100*	17	6	-4	i	i	i	-1.1	-14
CCC1Sc2ccccc2N(CC(=O)NCCC2=CCCCC2)C1=O (stereo not given)	4	i	-2	0	-7	i	i	i	-0.71	-2
COc1ccccc1NC(=O)CSc1nc(O)c(Cc2ccccc2)c(=O)[nH]1	-1	i	4	0	3	i	.	.	.	.
Cc1ccc(C(=O)Nc2cc([N+](=O)[O-])ccc2C)cc1	0	i	-2	0	-5	i	.	.	.	.
COc1ccc2c(c1)cc(C(=O)N/N=C/c1c(O)c(C(=O)O)cc3ccccc13)n2C	1	i	-5	0	-2	i	i	i	-1.4	-20
Cc1cc(C(=O)NCC(=O)OCC(=O)Nc2ccc(OC(F)F)cc2)ccc1[N+](=O)[O-]	4	25*	-5	3	-2	i	i	i	-1.2	-2
Cc1ccc2[nH]c3c(N4CCc5ccccc5C4)ncnc3c2c1	25	25*	-4	10	35*	i	30%*	i	-0.91	-25
COc1ccc(C(=O)CN2C(=O)NC3(CCCCCC3)C2=O)c(OC)c1	-1	i	-22	0	1	i	.	.	.	.
